Our source for the growth inhibition values is the supplement of paper PMC6763611.

This assay concerns Plasmodium falciparum NF54. Kind of assay: growth inhibition relative to untreated control; higher = more inhibition. The settings on record: 72 h. The essentials: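 In dark 96-well half-area plates, each well held 100 μL of P. falciparum NF54 ring-stage culture at 1% parasitemia and 1% hematocrit. The cultures received a single test-compound dose of 5 μM or 1 μM and were kept at 37 °C for 72 h, in minimal RPMI either plain or enriched with folate (2.2 μM), pABA (7.3 μM), pHBA (7.3 μM), tyrosine (111 μM), phenylalanine (90 μM) and tryptophan. SYBR Green staining gave growth inhibition, expressed against untreated wells, with uninfected erythrocytes serving as the background.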

Where [1] appears, read: 1 µM, MM + chorismate end-products (CM screening medium).
[2] abbreviates: 5 µM, MM + chorismate end-products (CM screening medium).

Regarding `CC(C)(C)C(=O)N(CCCCCCN1C[C@H](O)[C@@H](O)[C@H](O)[C@H]1CO)C1CCCCCC1`, the growth inhibition runs as follows: under setting [1], 28.4%; (1 µM, minimal medium (MM)) less than 0%; under setting [2], less than 0%; (5 µM, minimal medium (MM)) less than 0%.

Regarding `O=C(Nc1cccc(Cl)c1)c1cnc(N2CCN(c3ccncc3)CC2)c(Cl)c1`, the growth inhibition reads like this: under setting [1], 90.3%; (1 µM, minimal medium (MM)) greater than 100%; under setting [2], 99.9%; (5 µM, minimal medium (MM)) 87.9%.

Regarding `NCCC(O)C(=O)N[C@@H]1C[C@H](N)[C@@H](OC2O[C@H](CN)[C@@H](O)[C@H](O)[C@H]2O)[C@H](O)C1OC1O[C@H](CO)[C@@H](O)[C@H](N)[C@H]1O` (some centres undefined), the growth inhibition is 46% under setting [1]; 17.2% (1 µM, minimal medium (MM)); less than 0% under setting [2]; less than 0% (5 µM, minimal medium (MM)).

With `CC1(C)Cc2c(c(N3CCOCC3)nc3snc(Br)c23)CO1`, the growth inhibition under setting [1] came out at 79.2%; the growth inhibition (1 µM, minimal medium (MM)) turned out to be 74.4%; the growth inhibition under setting [2] worked out at 53.9%; the growth inhibition (5 µM, minimal medium (MM)) is 19.1%.

With `COc1cccn2c(C(=O)N3CCCCC3)c(C(F)(F)F)nc12`, the growth inhibition was 12.4% under setting [1]; 15.1% (1 µM, minimal medium (MM)); less than 0% under setting [2]; less than 0% (5 µM, minimal medium (MM)).

On to `CC(=O)NC[C@@H]1CN(c2ccc(N3CCOCC3)c(F)c2)C(=O)O1`, for which the growth inhibition by setting is: under setting [1], 18.8%; (1 µM, minimal medium (MM)) 11.7%; under setting [2], less than 0%; (5 µM, minimal medium (MM)) less than 0%.

Turning to `O=C(NC1=NCCS1)c1sc2cc(F)ccc2c1Cl`, the growth inhibition under setting [1] amounted to 25.1%; the growth inhibition (1 µM, minimal medium (MM)) came to 4.51%; the growth inhibition under setting [2] was less than 0%; the growth inhibition (5 µM, minimal medium (MM)) was less than 0%.

Regarding `Cc1cc(NCC(C)C)c2[nH]nc(-c3ccccc3)c2n1`, the growth inhibition reads like this: under setting [1], 89.6%; (1 µM, minimal medium (MM)) 94.3%; under setting [2], 99.7%; (5 µM, minimal medium (MM)) 87.9%.

As to `c1ccc(-c2[nH]c3ccccc3c2C(c2ccccn2)N2CCCC2)cc1` (centres undefined), the growth inhibition under setting [1] turned out to be 3.66%; the growth inhibition (1 µM, minimal medium (MM)) was found to be 5.9%; the growth inhibition under setting [2] amounted to 43.6%; the growth inhibition (5 µM, minimal medium (MM)) was less than 0%.

For `NCCN(C(=O)c1ccc(Cl)cc1Cl)c1ccc(OCc2ccc(Cl)cc2)cc1`, the growth inhibition by setting is: under setting [1], 33.8%; (1 µM, minimal medium (MM)) 27.2%; under setting [2], 97.9%; (5 µM, minimal medium (MM)) 91.1%.

Take `Cc1ccc(NC(=O)c2nc[nH]c2C(=O)Nc2nc3ccccc3[nH]2)c(C)c1`: the growth inhibition reads like this: under setting [1], 31%; (1 µM, minimal medium (MM)) 49.8%; under setting [2], 26.8%; (5 µM, minimal medium (MM)) 80.9%.
